Laboratory results taken from PubChem BioAssay (NCI).
This is part of a sample that, as a whole, favours compounds with a hit. Of some 83,000 tested, about 20% had one in any assay.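 Results are percent growth after 48 hours of single-concentration exposure. 100 means growth as in untreated cells, lower positive values show inhibition; negative values down to -100 show cell death.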 Activity calls are given as the source filed them. Rule for the calls: active = growth percent below 10; inactive = the rest.

Tests used:
Assay in all cases: NCI-60 one-dose screen, 48 h (100 = growth as untreated, 0 = no growth, -100 = all killed)
Details in all cases: 10 µM unless noted
[1] = tested on: SR leukemia
[2] = tested on: RPMI-8226 leukemia
[3] = tested on: OVCAR-8 ovarian
[4] = tested on: OVCAR-5 ovarian
[5] = tested on: OVCAR-4 ovarian
[6] = tested on: SK-OV-3 ovarian
[7] = tested on: IGROV1 ovarian
[8] = tested on: OVCAR-3 ovarian
[9] = tested on: HS 578T breast
[10] = tested on: NCI/ADR-RES ovarian
[11] = tested on: T-47D breast
[12] = tested on: BT-549 breast
[13] = tested on: MDA-MB-435 melanoma
[14] = tested on: SW-620 colon
[15] = tested on: MCF7 breast
[16] = tested on: HCT-116 colon
[17] = tested on: HCC-2998 colon
[18] = tested on: KM12 colon

Row | Compound | growth [1] | growth [2] | growth [3] | growth [4] | growth [5] | growth [6] | growth [7] | growth [8] | growth [9] | growth [10] | growth [11] | growth [12] | growth [13] | growth [14] | growth [15] | growth [16] | growth [17] | growth [18]
1 | NC(=O)OCCO | 94.5% (inactive) | 104% (inactive) | 104% (inactive) | 107% (inactive) | 109% (inactive) | 105% (inactive) | 108% (inactive) | 102% (inactive) | 99.2% (inactive) | 105% (inactive) | 94.4% (inactive) | 94.9% (inactive) | 111% (inactive) | 106% (inactive) | 92.9% (inactive) | 90.6% (inactive) | 97.9% (inactive) | 98.7% (inactive)
2 | O=C(Nc1ccc([N+](=O)[O-])cc1)C(=O)Nc1ccc([N+](=O)[O-])cc1 | 101% (inactive) | 105% (inactive) | 86.4% (inactive) | 102% (inactive) | 121% (inactive) | 93.5% (inactive) | 105% (inactive) | 103% (inactive) | 95% (inactive) | 105% (inactive) | 88.7% (inactive) | 100% (inactive) | 106% (inactive) | 96.5% (inactive) | 90.6% (inactive) | 97.3% (inactive) | 103% (inactive) | 99% (inactive)
3 | Cc1ccc(NC(=S)N2CCOCC2)cc1C | 108% (inactive) | 102% (inactive) | 104% (inactive) | 102% (inactive) | 102% (inactive) | 97.9% (inactive) | 103% (inactive) | 104% (inactive) | 94.7% (inactive) | 110% (inactive) | 92.1% (inactive) | 102% (inactive) | 83.2% (inactive) | 109% (inactive) | 104% (inactive) | 89.5% (inactive) | 109% (inactive) | 101% (inactive)
4 | O=S(=O)(c1ccc(NC(=S)NCc2cccnc2)cc1)N1CCCCC1 | 49.1% (inactive) | 36.2% (inactive) | 110% (inactive) | 59.8% (inactive) | 95.6% (inactive) | 79.3% (inactive) | 62% (inactive) | 82.3% (inactive) | 70.3% (inactive) | 63.4% (inactive) | 32.9% (inactive) | 73.4% (inactive) | 36.2% (inactive) | 32.7% (inactive) | 54.7% (inactive) | 26.2% (inactive) | 71.6% (inactive) | 51.7% (inactive)
5 | C1CCc2onc(-c3noc4c3CCCCC4)c2CC1 | 92.4% (inactive) | 111% (inactive) | 109% (inactive) | 103% (inactive) | 109% (inactive) | 106% (inactive) | 115% (inactive) | 127% (inactive) | 115% (inactive) | 115% (inactive) | 101% (inactive) | 108% (inactive) | 110% (inactive) | 124% (inactive) | 95.5% (inactive) | 105% (inactive) | 109% (inactive) | 107% (inactive)
6 | CCCCOC(=O)c1ccc(NC(=O)CCl)cc1 | -30.8% (active) | 19.5% (inactive) | 42.2% (inactive) | 101% (inactive) | -53% (active) | 105% (inactive) | -49.5% (active) | -83.5% (active) | 79.9% (inactive) | 65.2% (inactive) | 47.2% (inactive) | 47.5% (inactive) | 75.9% (inactive) | 25.8% (inactive) | 22.8% (inactive) | 4.07% (active) | 101% (inactive) | 84.7% (inactive)
7 | COc1ccc(C2CC(c3ccccc3)=Nc3ccccc3S2)cc1 (centres undefined) | 49% (inactive) | 82.1% (inactive) | 115% (inactive) | 116% (inactive) | 97.2% (inactive) | 95.3% (inactive) | 92% (inactive) | 93.3% (inactive) | 102% (inactive) | 94.7% (inactive) | 84.1% (inactive) | 91.6% (inactive) | 98.8% (inactive) | 98.4% (inactive) | 78.7% (inactive) | 88.7% (inactive) | 111% (inactive) | 87.4% (inactive)
8 | O=C(O)C1CSC(c2ccccc2)N1 (centres undefined) | 115% (inactive) | 107% (inactive) | 106% (inactive) | 98.2% (inactive) | 111% (inactive) | 99.5% (inactive) | 105% (inactive) | 104% (inactive) | 88.4% (inactive) | 99.2% (inactive) | 101% (inactive) | 104% (inactive) | 108% (inactive) | 95.2% (inactive) | 91.5% (inactive) | 101% (inactive) | 103% (inactive) | 101% (inactive)
9 | Nc1ccn(C2CC(N)C(CO)O2)c(=O)n1 (centres undefined) | 54.5% (inactive) | 31.5% (inactive) | 45.6% (inactive) | 108% (inactive) | 86.7% (inactive) | 69.6% (inactive) | 87.1% (inactive) | 115% (inactive) | 114% (inactive) | 46% (inactive) | 81.1% (inactive) | 71.8% (inactive) | 83.6% (inactive) | 88.8% (inactive) | 66.5% (inactive) | 63.6% (inactive) | 74.8% (inactive) | 97.4% (inactive)
10 | CCC(=O)Oc1c(C)cc(O)c2ccccc12 | 80.7% (inactive) | 54.6% (inactive) | 81.4% (inactive) | 105% (inactive) | 82.3% (inactive) | 104% (inactive) | 88.2% (inactive) | 72.6% (inactive) | 91.2% (inactive) | 85.2% (inactive) | 79.5% (inactive) | 82.1% (inactive) | 95.7% (inactive) | 103% (inactive) | 93.3% (inactive) | 70% (inactive) | 106% (inactive) | 88.6% (inactive)
11 | Cc1ccc(N)c(S(=O)(=O)O)c1 | 79% (inactive) | 90.2% (inactive) | 103% (inactive) | 89% (inactive) | 83.7% (inactive) | 103% (inactive) | 206% (inactive) | 106% (inactive) | 113% (inactive) | 94.5% (inactive) | 101% (inactive) | 104% (inactive) | 117% (inactive) | 101% (inactive) | 98.9% (inactive) | 98.1% (inactive) | 95.7% (inactive) | 101% (inactive)
12 | OC(CBr)CCBr (centres undefined) | 78.3% (inactive) | 98.8% (inactive) | 99.8% (inactive) | 106% (inactive) | 93.5% (inactive) | 101% (inactive) | 89.5% (inactive) | 112% (inactive) | 103% (inactive) | 106% (inactive) | 93.6% (inactive) | 124% (inactive) | 97.2% (inactive) | 104% (inactive) | 86.6% (inactive) | 104% (inactive) | 111% (inactive) | 113% (inactive)
13 | OCCNc1ccccc1 | 93.2% (inactive) | 105% (inactive) | 102% (inactive) | 107% (inactive) | 101% (inactive) | 105% (inactive) | 110% (inactive) | 105% (inactive) | 101% (inactive) | 100% (inactive) | 98.7% (inactive) | 97.4% (inactive) | 107% (inactive) | 108% (inactive) | 97.1% (inactive) | 89.9% (inactive) | 105% (inactive) | 101% (inactive)
14 | CC(=O)OC(C)c1cccc(C#N)c1 (centres undefined) | 104% (inactive) | 102% (inactive) | 103% (inactive) | 104% (inactive) | 109% (inactive) | 93.8% (inactive) | 115% (inactive) | 111% (inactive) | 106% (inactive) | 106% (inactive) | 99.1% (inactive) | 109% (inactive) | 113% (inactive) | 98.2% (inactive) | 101% (inactive) | 100% (inactive) | 107% (inactive) | 104% (inactive)
15 | Nc1nc(N)nc(N2CCCCC2)n1 | 97.9% (inactive) | 101% (inactive) | 105% (inactive) | 102% (inactive) | 111% (inactive) | 106% (inactive) | 96% (inactive) | 105% (inactive) | 97.3% (inactive) | 110% (inactive) | 101% (inactive) | 106% (inactive) | 115% (inactive) | 106% (inactive) | 104% (inactive) | 106% (inactive) | 106% (inactive) | 101% (inactive)
16 | COc1ccc2c(Cl)cc(NC(=O)Nc3c(C)cccc3C)nc2c1 | 63.4% (inactive) | 73% (inactive) | 61.3% (inactive) | 83% (inactive) | -14.7% (active) | -6.49% (active) | 52.3% (inactive) | 78.2% (inactive) | 57.2% (inactive) | 78.2% (inactive) | 62.2% (inactive) | 93.8% (inactive) | 83% (inactive) | 85.3% (inactive) | 75.7% (inactive) | 63.8% (inactive) | 95.3% (inactive) | 88.8% (inactive)
17 | C[n+]1cc2cc3c(cc2c2ccccc21)OCO3 | 15.6% (inactive) | 40.3% (inactive) | 77.9% (inactive) | 74% (inactive) | 52.3% (inactive) | 46% (inactive) | 84.1% (inactive) | 51.5% (inactive) | 42.1% (inactive) | 106% (inactive) | 39.8% (inactive) | 20% (inactive) | 64.9% (inactive) | 56.5% (inactive) | 24.5% (inactive) | 40.3% (inactive) | 54.7% (inactive) | 12.9% (inactive)
18 | S=C(NCc1ccccc1)N1CCC(CCCC2CCN(C(=S)NCc3ccccc3)CC2)CC1 | 93.2% (inactive) | 75.5% (inactive) | 96.4% (inactive) | 121% (inactive) | 76.9% (inactive) | 100% (inactive) | 117% (inactive) | 95% (inactive) | 108% (inactive) | 99.3% (inactive) | 71.8% (inactive) | 98.2% (inactive) | 101% (inactive) | 108% (inactive) | 82.3% (inactive) | 85.5% (inactive) | 123% (inactive) | 95.9% (inactive)
